Data on 21 molecules can be found in PubChem BioAssay (NCATS).

Test [1] concerns the target Guanine nucleotide-binding protein G(i) subunit alpha-1 (Homo sapiens) (UniProt P63096). Nature of the test: qHTS Assay for Inhibitors of RGS12 GoLoco Motif Activity (Green Fluorophore) (AID 879).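 Note: negative values mean loss of peptide binding seen as reduced polarization.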 In short, it runs like this:
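A drop in FITC polarization marked displacement of the FITC-tagged RGS12 GoLoco peptide (10 nM) from Gαi1 (50 nM). Compounds were incubated 10 min at room temperature in Tris pH 7.5 buffer containing 150 mM NaCl, 0.1 mM GDP and 0.05% NP40; unlabeled peptide titration served as control.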
For orientation: qHTS replaces the single test concentration by a dilution series.

Test [2] has as its target Cytochrome P450 2D6 (Homo sapiens) (UniProt P10635). Kind of test: qHTS Assay for Inhibitors and Substrates of Cytochrome P450 2D6 (AID 891). Note: nearly all actives have a fitted effect of over 60% in size. Note: potency is the fitted concentration of half-maximal effect. In short, it runs like this:
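Luminescent read-out of luciferin formed by 5 nM human CYP2D6 demethylating 30 uM Luciferin-ME EGE (Km level) over 60 min at room temperature after NADPH regeneration addition. Data normalized to full inhibition by 1.43 uM quinidine.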

Test [3] addresses Cytochrome P450 2C19 (Homo sapiens) (UniProt P33261). Kind of test: qHTS Assay for Inhibitors and Substrates of Cytochrome P450 2C19 (AID 899). Note: nearly all actives have a fitted effect of over 60% in size. Note: potency is the fitted concentration of half-maximal effect. The essentials: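 NADPH-dependent conversion of Luciferin-H EGE (10uM, at KM) by 5nM enzyme in 50mM KPO4, 60 min at 37C following 10 min compound preincubation. Stopped with luciferin detection buffer; luminescence read after 20 min.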

Test [4] can be described thus: qHTS Assay for Identification of Small Molecule Agonists for Thrombopoietin (TPO) Signaling Pathway (AID 917). In short, it runs like this:
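Quantitative HTS for pathway activators: compounds were pin-transferred onto IL-3-starved Ba/F3 cells expressing human TPO receptor, TPO was added at its EC50 (26 pM final), and after 24 hrs at 37 C reporter luciferase was measured.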

For test [5], the target named is Muscarinic acetylcholine receptor M1 (Rattus norvegicus) (UniProt P08482). Nature of the test: qHTS Assay for Antagonists of Acetylcholine Muscarinic M1 Receptor: Kinetic Measurement of Intracellular Calcium Response (AID 943).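 Note: Fluo-4 calcium signal as peak divided by basal fluorescence over 4 min; series mostly up to about 35 µM; nearly all actives have a fitted effect of over 75% in size.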 The essentials:
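Antagonism is measured as inhibition of the carbachol-evoked calcium rise in CHO cells transfected with rat M1. Cells are dye-loaded, exposed to compound for 10 min, then stimulated with 100 nM carbachol (EC80).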

Test [6] shares this target. Nature of the test: qHTS Assay for Antagonists of Acetylcholine Muscarinic M1 Receptor: Measurement of IP-One Response (AID 944). Note: nearly all actives have a fitted effect of over 75% in size. In short, it runs like this:
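Antagonist mode with rat M1 receptor transfected into CHO cells. Compound is added first for 10 min, carbachol at its EC80 follows for 30 min, and lysis reagents then allow TR-FRET detection of accumulated IP1.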

Test [7] addresses Pyruvate kinase (Leishmania mexicana) (UniProt Q27686). Kind of test: qHTS Validation Assay for Inhibitors of Leishmania Mexicana Pyruvate Kinase (AID 945). The essentials: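 Luminescent ATP detection (PKLight) after a 1 h room-temperature reaction of 0.2 nM LmPYK E451W mutant with 0.5 mM PEP and 0.1 mM ADP at pH 7.2. Activity is normalized to DMSO-only control wells.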
A short description of test [8]: Confirmation and Secondary Assay for Modulators of Hemoglobin Beta Chain Splicing at IVS2 705 locus (AID 930).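 Note: HeLa cells stably expressing the EGFP-705 splicing reporter; GFP fluorescence per well restored by corrected splicing of the IVS2-705 intron in EGFP; series mostly up to about 46 µM.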 The essentials:
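Read-out: total peak GFP fluorescence per well (488 nm excitation, 500-520 nm emission) by laser-scanning cytometry. Cells: HeLa EGFP-705 splicing reporter, 2 days compound exposure in Optimem/2% FCS.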

A short description of test [9]: Cellular Toxicity (caspase-3) N2a (AID 665).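 Note: compound exposure lasted 16 h at 37 °C before readout.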 In short, it runs like this:
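Caspase-3/7 activation, measured as increased luminescence from aminoluciferin release, is quantified in mouse N2a cells exposed to compounds for 16 h. Values are normalized to DMSO and 10 uM staurosporine, with AC50 derived by Hill modelling.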

The nature of test [10]: Cellular Toxicity (caspase-3) NIH 3T3 (AID 666).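 Note: caspase signal read after 16 h compound exposure.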 In short, it runs like this: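 Cells were plated at 1000 per well and incubated 5 hr at 37°C, then compound was added for 16 hr. Caspase-Glo 3/7 reagent followed for 20 min at room temperature before luminescence was read.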
Test [11] is described as follows: Cellular Toxicity (caspase-3) Renal Proximal Tubule (AID 667).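 Note: cells exposed to compound for 16 hours at 37 °C before detection.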 The essentials: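 In qHTS format, rat primary proximal tubule cells seeded at 1000 per well are exposed to compounds for 16 hours at 37 °C. An increase in Caspase-Glo 3/7 luminescence indicates caspase activation.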
For test [12], the target named is Cytochrome P450 3A4 (Homo sapiens) (UniProt P08684). Nature of the test: qHTS Assay for Inhibitors and Substrates of Cytochrome P450 3A4 (AID 884). Note: series mostly up to about 57 µM; nearly all actives have a fitted effect of over 50% in size. The essentials:
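Luminescent readout of luciferin produced by CYP3A4 (20 nM) dealkylation of Luciferin-PPXE, 25 uM (its KM). NADPH-driven reaction ran 60 min at RT after 10 min compound preincubation; data scaled to 57 uM ketoconazole as 100% inhibition.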

The nature of test [13]: Cell Viability - LYMP2-001 (AID 921).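 Note: cells exposed to compound for 24 h at 37 °C; nearly all actives have a fitted effect of over 70% in size.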 Note: potency is the fitted concentration of half-maximal effect. In short, it runs like this: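 qHTS, 1536-well; lymphoblastoid cells, 24 hr compound, 37 C; ATP by CellTiter-Glo, 30 min RT; luminescence; Hill-fit AC50.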
Test [14] in a line: MultiTox-Fluor Cytotoxicity Assay - LYMP1-001 - Dead Cells (AID 946). Note: potency is the fitted concentration of half-maximal effect. The essentials: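 Cytotoxicity as increased dead-cell protease fluorescence (bis-AAF-R110, 485/520 nm), read 60 min after MultiTox-Fluor reagent. Human lymphoblastoid line exposed 16 h; Hill-fitted AC50, with DMSO as 0% and 15 uM tetraoctylammonium bromide as 100%.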
Test [15] can be described thus: MultiTox-Fluor Cytotoxicity Assay - LYMP1-001 - Live Cells (AID 947). Note: potency is the fitted concentration of half-maximal effect.
Test [16] in a line: Cell Viability - LYMP1-002 - Assay at 16 hr (AID 948). The essentials:
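Acute cytotoxicity is scored as a concentration-dependent fall in intracellular ATP in a human lymphoblastoid line (LYMP1-002) after 16 hr compound exposure at 37 C, measured by luciferase luminescence.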

Test [17] addresses Cytochrome P450 2C9 (Homo sapiens) (UniProt P11712). Nature of the test: qHTS Assay for Inhibitors and Substrates of Cytochrome P450 2C9 (AID 883). Note: potency is the fitted concentration of half-maximal effect; nearly all actives have a fitted effect of over 60% in size. In short, it runs like this:
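A luminogenic readout tracked human CYP2C9 (10nM) converting deoxyluciferin (100uM, at KM) in 25mM KPO4 during 60 min at 37C with regenerated NADPH. Values normalized to 57uM sulphaphenazole as complete inhibition.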

The target in test [18] is Cytochrome P450 3A4 (Homo sapiens) (UniProt P08684). Nature of the test: qHTS Assay for Activators of Cytochrome P450 3A4 (AID 885). Note: nearly all actives have a fitted effect of over 65% in size. Note: potency is the fitted concentration of half-maximal effect. The essentials:
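Luminescent readout of luciferin formed from 25 uM Luciferin-PPXE (KM level) by 20 nM CYP3A4 in 200 mM KPO4, with 60 min NADPH-driven reaction at room temperature after 10 min compound exposure. Ketoconazole (57 uM) defined 100% inhibition.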

The nature of test [19]: qHTS Assay for Identification of Small Molecule Antagonists for NFkB Signaling Pathway (AID 895; active = well fitted inhibition curve with a large enough effect in the signal ratio, with a control signal flat, not every such curve was filed as active; the % refers to the signal ratio). In short, it runs like this: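 NFkB-bla ME-180 cervical carcinoma cells with beta-lactamase reporter under NFkB response element; compounds added, then TNF alpha at 10 pM final (EC50), 5 h at 37 C. LiveBLAzer substrate 2 h, room temperature; emission 460/530 nm at 405 nm excitation.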

A number with no mark means an inactive call. Results filed as inconclusive are left out. The source made the active and inactive calls. Unless noted, calls come from the whole dose curve; as a rule, active = well fitted curve in the direction sought with a large enough effect; inconclusive = small, poorly fitted or top-dose-only effect, or another doubt; inactive = no such curve, though single readings can be large; an effect the other way counts as inactive or inconclusive.

Chain of Cytochrome P450 2C19 (Homo sapiens) (P33261 whole entry, looked up): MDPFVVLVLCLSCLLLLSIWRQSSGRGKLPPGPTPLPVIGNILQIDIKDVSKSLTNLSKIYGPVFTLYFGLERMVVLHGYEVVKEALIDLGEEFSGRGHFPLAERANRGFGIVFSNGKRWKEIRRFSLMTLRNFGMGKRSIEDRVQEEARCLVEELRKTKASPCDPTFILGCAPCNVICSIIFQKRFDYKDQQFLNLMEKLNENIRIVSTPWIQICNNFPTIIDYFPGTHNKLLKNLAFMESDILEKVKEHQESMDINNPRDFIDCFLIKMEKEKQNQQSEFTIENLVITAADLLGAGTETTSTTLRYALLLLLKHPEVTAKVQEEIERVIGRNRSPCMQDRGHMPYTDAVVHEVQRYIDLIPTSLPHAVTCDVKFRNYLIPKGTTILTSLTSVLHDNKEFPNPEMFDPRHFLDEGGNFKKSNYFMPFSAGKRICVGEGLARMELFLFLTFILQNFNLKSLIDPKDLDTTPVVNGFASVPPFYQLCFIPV
Chain of Pyruvate kinase (Leishmania mexicana) (Q27686 2-499 E452W): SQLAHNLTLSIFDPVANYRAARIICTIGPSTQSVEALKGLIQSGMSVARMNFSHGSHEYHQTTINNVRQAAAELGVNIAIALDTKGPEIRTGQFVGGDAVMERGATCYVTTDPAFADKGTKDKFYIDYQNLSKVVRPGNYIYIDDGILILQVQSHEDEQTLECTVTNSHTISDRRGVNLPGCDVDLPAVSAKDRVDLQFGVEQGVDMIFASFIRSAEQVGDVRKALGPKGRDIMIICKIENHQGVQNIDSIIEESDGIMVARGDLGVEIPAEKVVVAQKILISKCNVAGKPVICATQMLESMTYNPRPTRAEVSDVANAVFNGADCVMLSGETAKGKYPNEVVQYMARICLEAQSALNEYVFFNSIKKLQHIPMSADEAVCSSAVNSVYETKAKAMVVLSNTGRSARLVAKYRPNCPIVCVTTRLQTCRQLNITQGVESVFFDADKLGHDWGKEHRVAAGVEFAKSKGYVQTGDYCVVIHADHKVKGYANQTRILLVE
Chain of Cytochrome P450 3A4 (Homo sapiens) (P08684 whole entry, looked up): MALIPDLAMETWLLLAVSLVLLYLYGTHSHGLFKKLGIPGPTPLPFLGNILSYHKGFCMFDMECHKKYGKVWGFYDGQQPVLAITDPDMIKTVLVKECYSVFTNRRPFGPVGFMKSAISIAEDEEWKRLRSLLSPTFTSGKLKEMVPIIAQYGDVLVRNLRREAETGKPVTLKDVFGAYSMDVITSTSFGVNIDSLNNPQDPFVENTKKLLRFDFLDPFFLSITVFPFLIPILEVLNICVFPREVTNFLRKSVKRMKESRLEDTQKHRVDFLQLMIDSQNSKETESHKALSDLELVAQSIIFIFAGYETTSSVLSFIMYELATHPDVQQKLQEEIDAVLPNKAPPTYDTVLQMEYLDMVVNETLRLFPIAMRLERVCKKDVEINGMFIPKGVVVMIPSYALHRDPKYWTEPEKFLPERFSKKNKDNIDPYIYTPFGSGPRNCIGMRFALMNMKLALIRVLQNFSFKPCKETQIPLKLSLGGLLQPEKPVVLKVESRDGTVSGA
Chain of Cytochrome P450 2D6 (Homo sapiens) (P10635 whole entry, looked up): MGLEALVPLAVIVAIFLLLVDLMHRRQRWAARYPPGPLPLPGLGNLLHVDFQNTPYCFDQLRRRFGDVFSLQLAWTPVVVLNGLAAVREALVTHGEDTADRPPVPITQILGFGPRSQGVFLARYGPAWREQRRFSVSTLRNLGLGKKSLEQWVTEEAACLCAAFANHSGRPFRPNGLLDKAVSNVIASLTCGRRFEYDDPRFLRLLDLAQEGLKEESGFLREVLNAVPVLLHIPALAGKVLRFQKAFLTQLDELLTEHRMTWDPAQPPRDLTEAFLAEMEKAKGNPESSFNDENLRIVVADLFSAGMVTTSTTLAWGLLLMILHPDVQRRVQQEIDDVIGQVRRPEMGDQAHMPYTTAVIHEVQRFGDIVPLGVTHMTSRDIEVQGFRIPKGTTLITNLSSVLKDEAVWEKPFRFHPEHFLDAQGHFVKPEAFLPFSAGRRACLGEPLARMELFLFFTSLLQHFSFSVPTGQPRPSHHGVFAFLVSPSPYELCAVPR
Chain of Guanine nucleotide-binding protein G(i) subunit alpha-1 (Homo sapiens) (P63096 whole entry, looked up): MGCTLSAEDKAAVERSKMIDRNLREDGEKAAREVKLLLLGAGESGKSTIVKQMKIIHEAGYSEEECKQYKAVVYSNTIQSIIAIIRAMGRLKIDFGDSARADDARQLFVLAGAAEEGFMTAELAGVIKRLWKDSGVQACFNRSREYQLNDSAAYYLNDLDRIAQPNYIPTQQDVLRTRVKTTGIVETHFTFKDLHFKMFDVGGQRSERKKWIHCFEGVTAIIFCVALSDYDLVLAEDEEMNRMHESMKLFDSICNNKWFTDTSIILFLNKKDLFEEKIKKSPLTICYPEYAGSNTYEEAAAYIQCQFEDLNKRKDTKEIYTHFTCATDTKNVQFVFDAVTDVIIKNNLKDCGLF
Chain of Muscarinic acetylcholine receptor M1 (Rattus norvegicus) (P08482 whole entry, looked up): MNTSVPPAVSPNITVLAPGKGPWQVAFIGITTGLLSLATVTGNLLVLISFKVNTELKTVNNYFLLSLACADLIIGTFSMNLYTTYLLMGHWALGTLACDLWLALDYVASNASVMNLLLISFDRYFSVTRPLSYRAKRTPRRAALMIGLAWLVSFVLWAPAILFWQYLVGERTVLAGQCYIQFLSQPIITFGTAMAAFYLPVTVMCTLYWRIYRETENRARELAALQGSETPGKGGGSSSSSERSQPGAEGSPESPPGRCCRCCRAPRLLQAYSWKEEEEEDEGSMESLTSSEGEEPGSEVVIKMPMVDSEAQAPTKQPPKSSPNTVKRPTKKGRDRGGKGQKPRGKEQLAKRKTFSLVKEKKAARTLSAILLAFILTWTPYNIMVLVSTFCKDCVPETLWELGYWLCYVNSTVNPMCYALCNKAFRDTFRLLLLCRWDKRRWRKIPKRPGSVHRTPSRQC
Chain of Cytochrome P450 2C9 (Homo sapiens) (P11712 whole entry, looked up): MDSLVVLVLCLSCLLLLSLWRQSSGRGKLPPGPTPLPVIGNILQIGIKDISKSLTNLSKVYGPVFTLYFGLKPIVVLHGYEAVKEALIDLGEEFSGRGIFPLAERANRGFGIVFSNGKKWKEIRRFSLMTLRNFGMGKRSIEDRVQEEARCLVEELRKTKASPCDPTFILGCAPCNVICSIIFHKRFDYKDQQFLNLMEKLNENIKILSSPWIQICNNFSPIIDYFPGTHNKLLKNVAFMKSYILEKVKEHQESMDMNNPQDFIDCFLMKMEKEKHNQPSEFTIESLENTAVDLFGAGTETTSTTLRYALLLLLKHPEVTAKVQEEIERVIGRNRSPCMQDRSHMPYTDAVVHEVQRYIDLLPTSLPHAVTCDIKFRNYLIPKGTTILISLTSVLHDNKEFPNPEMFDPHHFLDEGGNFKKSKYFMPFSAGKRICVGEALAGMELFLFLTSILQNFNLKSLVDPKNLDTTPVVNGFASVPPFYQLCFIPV

Turning to `O=C(O)c1nn(Cc2ccc(Cl)cc2Cl)c2ccccc12`, the molecule was called inactive in [1], in test [4] and in [7]. The Potency result in [2], in test [3], in test [5] and in test [6] was “inactive” throughout.

On to `COc1ccc(C(=O)N2CCCC2=O)cc1`, for which the molecule was called inactive in test [1], in test [4], in [8] and in test [7].

Turning to `CNC(=O)Oc1cccc2ccccc12`, the molecule was classed as inactive in [9], in test [10] and in test [11]. For the same molecule, the Potency result in [12], in test [13], in test [14], in test [15] and in test [16] was “inactive” throughout.

On to `CCCCCCCCC(=O)NCc1ccc(O)c(OC)c1`, for which the call in test [1], in [19], in [4], in test [8] and in test [7] was inactive. The Potency in [17] was 3.16 µM (active). Further, the Potency entry in [18] and in test [5] was “inactive” in each case.

In the case of `Oc1ccc(Cl)cc1Sc1cc(Cl)ccc1O`, the results for the Potency in test [17] and in [3] were 0.398 µM (active) and 0.0794 µM (active), respectively.

On to `CC[n+]1c(-c2ccccc2)c2cc(N)ccc2c2ccc(N)cc21`, for which the result in [9], in [11] and in test [8] was inactive. Moreover, the Potency entry in [18] was “inactive”. Moreover, the Potency in test [13] is 7.94 µM (active); in test [14], 39.8 µM (active); in test [15], 25.1 µM (active).

For the molecule `NC(=O)CN1CCCC1=O`, the call in test [1], in [4], in test [8] and in test [7] was inactive. The Potency result in test [12] is “inactive”.

Regarding `COP(=O)(OC)OC=C(Cl)Cl`, the call in test [9], in test [10] and in test [11] was inactive. Further, the Potency entry in [13], in test [14], in test [15] and in test [16] was “inactive” each time.

As for `Oc1ccc2[nH]cc(CCCCN3CC=C(c4ccccc4)CC3)c2c1`, in [12], the Potency entry is “inactive”. In addition, the Potency in test [18] is 3.98 µM (active).

Take `CCCC(C)C1(CC)C(=O)N=C(S)NC1=O` (stereo not drawn): the result in test [8] was inactive.

On to `NC(N)=NCCC[C@H](N)C(=O)O`, for which the Potency result in [3] was “inactive”.

With `O=C(CCCN1CCC(n2c(=O)[nH]c3ccccc32)CC1)c1ccc(F)cc1`, the Potency in test [2] is 6.31 µM (active).

As for `CCCCN(CCCC)CCC(O)c1cc2c(Cl)cc(Cl)cc2c2cc(C(F)(F)F)ccc12` (stereo not drawn), the Potency result in test [18] is “inactive”. Also, in [2], the Potency is 3.98 µM (active).

On to `Clc1ccc(C(OCCN2CCCCC2)c2ccccc2)cc1` (stereo not drawn), for which the Potency entry in [18] is “inactive”. The molecule was called inactive in [8].

Consider `CC(C)[N+](C)(CCC(C(N)=O)(c1ccccc1)c1ccccc1)C(C)C`, for which, in test [12], the Potency entry was “inactive”. Also, in test [2], the Potency is 3.98 µM (active). Further, the molecule was called inactive in test [8].

`N#Cc1nn(-c2c(Cl)cc(C(F)(F)F)cc2Cl)c(N)c1S(=O)C(F)(F)F` (stereo not drawn): the Potency result in test [18] was “inactive”. The outcome in test [8] was inactive.

`Cc1ccc(N=CN(C)C=Nc2ccc(C)cc2C)c(C)c1`: the outcome in test [8] was inactive.

Consider `c1ccc(-c2ccc(C(c3ccccc3)n3ccnc3)cc2)cc1` (stereo not drawn), for which, in test [18], the Potency entry is “inactive”.

As for `CC(=O)c1ccc2c(c1)N(CCCN(C)C)c1ccccc1S2`, the Potency in test [2] was 2.51 µM (active).

As for `CN(C)C(=O)Oc1cc(OC(=O)N(C)C)cc(C(O)CNC(C)(C)C)c1` (stereo not drawn), the Potency result in test [12] is “inactive”. Moreover, in test [8], the molecule was classed as inactive.

With `COC(=O)C1=C(C)NC(C)=C(C(=O)OC)C1c1ccccc1[N+](=O)[O-]`, the Potency in test [14] was 50.1 µM (active).
